According to the supplement of paper PMC4166925:
± gives the standard deviation of the averaged measurements. The full ranking holds about 33,000 sequences; the median of “E-score (dimensionless, -0.5 to 0.5)” is about -0.046, and the highest 2% start at about 0.36. The list comes from a sample in which the highest values are over-represented; it also holds similar and randomly drawn sequences.

What follows are sequences tested on T1, SpTbr T-box DNA-binding domain (GST fusion) (assay: PBM E-score of 8-mer (E-score (dimensionless, -0.5 to 0.5)); Tbr is Tbrain of the sea star Patiria miniata (Pm) or the sea urchin Strongylocentrotus purpuratus (Sp); higher = stronger binding preference). Conditions: the construct has about 5 more residues each side.
T1 sequence: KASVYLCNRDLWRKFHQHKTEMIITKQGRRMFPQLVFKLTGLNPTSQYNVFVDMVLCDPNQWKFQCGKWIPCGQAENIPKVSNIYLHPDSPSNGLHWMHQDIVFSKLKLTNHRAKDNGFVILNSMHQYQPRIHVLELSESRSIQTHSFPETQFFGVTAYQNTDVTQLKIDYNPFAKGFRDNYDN
Experimental: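 Universal protein-binding microarray (Agilent AMADID 016060, 60-bp probes with a 35-bp variable region) incubated with 200 nM GST-fused Strongylocentrotus purpuratus Tbr T-box DNA-binding domain (residues 362-554) in PBS pH 7.5. Scored for every ungapped 8-mer (given with its reverse complement) as E-score (range -0.5 to 0.5; >0.45 counts as bound) and Z-score of median probe intensity. Two replicate arrays (datasets 1 and 2).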
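Also: protein at 200 nM in PBS on universal double-stranded arrays.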

Going from GTGGCCAC to ACTGCTGC, the “PBM E-score of 8-mer” value falls from 0.225 ± 0.026 to -0.0667 ± 0.011.

Compared with ATCAAGAA, GAGTTAGC is higher in “PBM E-score of 8-mer” value: -0.219 ± 0.094 for the first, 0.0856 ± 0.074 for the second.

CTCCAAAC and ATTGTCGA are within error of each other in “PBM E-score of 8-mer” value: -0.0591 ± 0.11 for the first, 0.0605 ± 0.042 for the second.

First: CGTGTCGC
Second: AGTGTCGA
The “PBM E-score of 8-mer” value of the first is lower: 0.254 ± 0.045 for the first, 0.405 ± 0.0049 for the second.

Compared with GTTGTCGA, AGTGTCGC is higher in “PBM E-score of 8-mer” value: 0.271 ± 0.0066 for the first, 0.412 ± 0.016 for the second.

First: ATTGTCGC
Second: GGTGTCGA
The “PBM E-score of 8-mer” value of the first is lower: 0.263 ± 0.028 for the first, 0.453 ± 0.015 for the second.

First: CGTGTCGA
Second: AGTGTCGG
The “PBM E-score of 8-mer” value of the first is lower: 0.264 ± 0.013 for the first, 0.36 ± 0.015 for the second.

Going from CTGAGGAC to AGGGAGCC, the “PBM E-score of 8-mer” value falls from 0.0509 ± 0.03 to -0.14 ± 0.027.

Compared with CAATACTG, AATGGGAA is lower in “PBM E-score of 8-mer” value: -0.127 ± 0.0078 for the first, -0.188 ± 0.032 for the second.

Going from AGGGCTGG to GTTCCTCA, the “PBM E-score of 8-mer” value rises from -0.253 ± 0.011 to -0.0698 ± 0.064.

Compared with CTAGCTAA, CGTCGCAC is higher in “PBM E-score of 8-mer” value: 0.041 ± 0.025 for the first, 0.327 ± 0.0036 for the second.

Going from GGTCGCAC to AGTCGCAG, the “PBM E-score of 8-mer” value falls from 0.365 ± 0.046 to 0.0537 ± 0.061.

First: AGTCGCAA
Second: AGTCGCAC
The “PBM E-score of 8-mer” value of the first is lower: 0.132 ± 0.0059 for the first, 0.387 ± 0.0041 for the second.

Compared with GGTCGCAA, CGGGGCTA is lower in “PBM E-score of 8-mer” value: 0.208 ± 0.029 for the first, -0.315 ± 0.0072 for the second.

ATCCACAG and AACCACCC are within error of each other in “PBM E-score of 8-mer” value: -0.0171 ± 0.029 for the first, -0.022 ± 0.044 for the second.

Compared with ACAAAGCC, ATGGGCCG is lower in “PBM E-score of 8-mer” value: -0.0854 ± 0.036 for the first, -0.31 ± 0.017 for the second.

GCGGAGAA and GCTGCCAA are within error of each other in “PBM E-score of 8-mer” value: 0.059 ± 0.053 for the first, 0.0847 ± 0.029 for the second.

Going from CGTGCCAA to TGTGCCAA, the “PBM E-score of 8-mer” value rises from 0.306 ± 0.03 to 0.364 ± 0.021.

Going from GGTGCCAC to AGTGCCAC, the “PBM E-score of 8-mer” value falls from 0.368 ± 0.0043 to 0.25 ± 0.013.

First: CGTGCCAC
Second: AGTGCCAA
The “PBM E-score of 8-mer” value of the first is lower: 0.254 ± 0.041 for the first, 0.359 ± 0.0081 for the second.

First: GGTGCCTA
Second: GGTGCCAA
The “PBM E-score of 8-mer” value of the first is lower: 0.0923 ± 0.1 for the first, 0.447 ± 0.0064 for the second.

Going from CGGAAAAA to ATCAGTGG, the “PBM E-score of 8-mer” value falls from 0.019 ± 0.025 to -0.149 ± 0.015.

Going from CTGTTGTA to TACGACTA, the “PBM E-score of 8-mer” value falls from 0.0999 ± 0.01 to -0.13 ± 0.016.

AATGCTGT and CCTCAAGA are within error of each other in “PBM E-score of 8-mer” value: -0.0262 ± 0.063 for the first, -0.0881 ± 0.046 for the second.

GGTACTCA and ACTCACGG are within error of each other in “PBM E-score of 8-mer” value: -0.0116 ± 0.057 for the first, 0.061 ± 0.057 for the second.

CATGAAGC and ACGGTTAC are within error of each other in “PBM E-score of 8-mer” value: -0.112 ± 0.013 for the first, -0.0916 ± 0.0079 for the second.

Going from ATGCTCAC to TCCATCGA, the “PBM E-score of 8-mer” value falls from 0.277 ± 0.023 to -0.0839 ± 0.076.

First: GGTCTCAC
Second: ATACCTGC
The “PBM E-score of 8-mer” value of the first is higher: 0.3458 ± 0.0029 for the first, -0.0105 ± 0.0085 for the second.

Going from AGACCTGA to GCACCTGC, the “PBM E-score of 8-mer” value rises from -0.094 ± 0.0078 to 0.388 ± 0.024.

Compared with ACACCTGA, CCACCTGG is lower in “PBM E-score of 8-mer” value: 0.4627 ± 0.0023 for the first, 0.186 ± 0.029 for the second.

Going from AAACCTGA to ACACCTGG, the “PBM E-score of 8-mer” value rises from -0.00426 ± 0.071 to 0.44 ± 0.029.

Compared with CGACCTGC, ATACCTGG is lower in “PBM E-score of 8-mer” value: 0.177 ± 0.026 for the first, 0.0363 ± 0.063 for the second.

Compared with ACACCTGC, CCACCTGC is lower in “PBM E-score of 8-mer” value: 0.4527 ± 0.0032 for the first, 0.269 ± 0.0095 for the second.

GAACCTGC and GCCCAAGC are within error of each other in “PBM E-score of 8-mer” value: -0.126 ± 0.13 for the first, -0.24 ± 0.0088 for the second.

Compared with ACGCAAGA, AACAACGT is higher in “PBM E-score of 8-mer” value: -0.0517 ± 0.024 for the first, 0.00981 ± 0.00099 for the second.

Going from CTTTAAGC to AACTTCAG, the “PBM E-score of 8-mer” value falls from -0.136 ± 0.004 to -0.23 ± 0.022.

First: CTCACTGC
Second: GCATGTCC
The “PBM E-score of 8-mer” value of the first is higher: 0.0922 ± 0.076 for the first, -0.0875 ± 0.095 for the second.

Compared with CGGCTTGC, AAGCGAGG is higher in “PBM E-score of 8-mer” value: -0.14 ± 0.0054 for the first, 0.115 ± 0.03 for the second.

Compared with CAAGCTAC, AAGTGTAC is higher in “PBM E-score of 8-mer” value: -0.147 ± 0.014 for the first, 0.00907 ± 0.056 for the second.

Compared with AAGTGTTG, AAGTGGTA is lower in “PBM E-score of 8-mer” value: 0.422 ± 0.02 for the first, 0.083 ± 0.018 for the second.

Compared with CAGTGTTA, GAGTGTAC is lower in “PBM E-score of 8-mer” value: 0.31 ± 0.028 for the first, -0.0659 ± 0.019 for the second.

Compared with CAGTGTTC, AAGTGTTA is higher in “PBM E-score of 8-mer” value: 0.0165 ± 0.024 for the first, 0.451 ± 0.00073 for the second.

First: AAGTGTTC
Second: GAGTGTTA
The “PBM E-score of 8-mer” value of the first is lower: 0.226 ± 0.11 for the first, 0.386 ± 0.021 for the second.

First: CATCTGTA
Second: CACCAATG
The “PBM E-score of 8-mer” value of the first is lower: -0.0572 ± 0.038 for the first, 0.179 ± 0.0061 for the second.

First: CACAATCC
Second: ATGCCCAT
The “PBM E-score of 8-mer” value of the first is higher: 0.0504 ± 0.056 for the first, -0.184 ± 0.01 for the second.

First: AGGCAGAT
Second: TGGGCGAA
The “PBM E-score of 8-mer” value of the first is higher: -0.0669 ± 0.075 for the first, -0.169 ± 0.019 for the second.

First: GAGGACAC
Second: GGTGGGGA
The “PBM E-score of 8-mer” value of the first is lower: 0.155 ± 0.015 for the first, 0.248 ± 0.033 for the second.
